Assay results as given in PubChem BioAssay.
Calls of active or inactive are those of the source.

Tests used:
[1] = tested on: PRMT1 (protein arginine N-methyltransferase 1); assay: PRMT1 binders on small-molecule microarrays, primary screen, biochemical, small-molecule microarray, 635 nm fluorescence (AID 1088); settings: small-molecule microarray binding, higher = more signal;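 further: binding of Prmt1 protein to compounds spotted on small-molecule microarray slides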
[2] = yeast growth modulation, basal conditions, primary screen, YJM789 clinical isolate, OD600, 24 h (AID 1089);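 further: growth of clinical yeast isolate S. cerevisiae YJM 789 seeded 1000 cells per well; test concentration not given here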; settings: S. cerevisiae YJM789 growth, higher = more signal, called active from +8 up or from −8 down
[3] = fission yeast growth modulation, primary screen, strain 972, OD600, 24 h, no modulator (AID 1090);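 further: basal condition with compound alone and no growth modifier present; test concentration not given here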; settings: S. pombe 972 growth, higher = more signal, called active from +8 up or from −8 down
[4] = S. cerevisiae growth modulation with rapamycin, primary screen, strain BY4716, OD600, 96 h (AID 1091); settings: higher = more signal, called active from +8 up or from −8 down; further: test concentration not given here
[5] = biological target: Torsin-1A-interacting protein 2 (Homo sapiens) (UniProt Q8NFQ8); assay: LULL1 binders on small-molecule microarray, primary screen, cell lysate, human LULL1 lysate, 635/667 nm fluorescence (AID 1092); settings: hLULL1 lysate binding, 635 nm fluorescence, higher = more signal;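 further: probe is lysate of COS7 cells overexpressing human LULL1; score merges per-feature 667 nm fluorescence with signal-to-noise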
[6] = E. coli growth modulation, two-sided OD650, primary screen, E. coli filamentation project, strain DRC41, 24 h (AID 1093); settings: OD650, 24 h, higher = more signal, called active from +8 up or from −8 down;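 further: MC1000 strain lacking acrAB efflux and sulA so SOS filamentation is blocked; test concentration not given here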
[7] = small-molecule microarray binders of probe aLefty2, primary screen, biochemical, biotinylated probe, 635/667 nm fluorescence (AID 1094); settings: higher = more signal;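 further: score merges spot fluorescence near 667 nm with spot signal-to-noise ratio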
[8] = tested on: Noggin (protein binding on small-molecule microarray); assay: Noggin binders on small-molecule microarray, primary screen, biochemical, 635/667 nm fluorescence (AID 1095); settings: 635 nm fluorescence, higher = more signal;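 further: score merges 667 nm feature fluorescence with signal to noise over triplicate slides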
[9] = biological target: Neurogenic locus notch homolog protein 3 (Homo sapiens) (UniProt Q9UM47); assay: NOTCH3 binders on small-molecule microarray, primary screen, biochemical, 635/667 nm fluorescence (AID 1096); settings: NOTCH3 binding, 635 nm fluorescence, higher = more signal
[10] = small-molecule microarray binders of probe aEGFR, primary screen, biochemical, biotinylated probe, 635/667 nm fluorescence (AID 1097); settings: higher = more signal;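 further: probe is a biotinylated anti-EGFR antibody binding compounds printed on slides; score combines fluorescence near 667 nm and signal to noise of each spot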
[11] = tested on: Plasmodium falciparum Sir2 (PF13_0152, Sir2A); assay: pfSir2 binders on small-molecule microarrays, primary screen, biochemical, small-molecule microarray, 635 nm fluorescence (AID 1098); settings: small-molecule microarray binding, fluorescence 635 nm; higher = more signal;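 further: score merges spot fluorescence intensity with its signal-to-noise ratio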
[12] = small-molecule microarray binders of probe aDKK1, primary screen, biochemical, biotinylated probe, 635/667 nm fluorescence (AID 1099); settings: higher = more signal;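 further: score merges 667nm spot fluorescence with signal to noise across triplicate slides; reference of the scale not given here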
[13] = small-molecule microarray binders of probe aCHRDL2, primary screen, biochemical, biotinylated probe, 635/667 nm fluorescence (AID 1100); settings: higher = more signal
[14] = splicing luciferase reporter signal modulators, primary screen, spliceosome inhibition project, cell-based, HEK293, splice +/- reporter (AID 1101); settings: luminescence, 24 h, higher = more signal, called active from +8 up or from −8 down;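 further: HEK293 cells carrying a splicing-competent luciferase reporter gene; test concentration not given here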
[15] = biological target: Fibroblast growth factor 10 (Homo sapiens) (UniProt O15520); assay: FGF10 binders on small-molecule microarrays, primary screen, biochemical, small-molecule microarray, 635 nm fluorescence (AID 1102); settings: FGF10 binding, fluorescence 635 nm, higher = more signal
[16] = tested on: glycogen synthase kinase-3 (GSK3A per assay name; protocol says GSK3B); assay: GSK3 binders on small-molecule microarrays, primary screen, biochemical, small-molecule microarray, 635 nm fluorescence, GSK3A (AID 1103); settings: small-molecule microarray binding, fluorescence 635 nm; higher = more signal; further: the record names both GSK3A and GSK3B
[17] = biological target: Epidermal growth factor receptor (Homo sapiens) (UniProt P00533); assay: EGFR binders on small-molecule microarrays, primary screen, biochemical, small-molecule microarray, 635 nm fluorescence (AID 1104); settings: EGFR binding, higher = more signal;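 further: score merges 667 nm emission intensity with spot signal to noise over triplicate slides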
[18] = biological target: Follistatin-related protein 3 (Homo sapiens) (UniProt O95633); assay: FSTL3 binders on small-molecule microarrays, primary screen, biochemical, small-molecule microarray, 635 nm fluorescence (AID 1105); settings: FSTL3 binding, higher = more signal;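 further: score merges emission near 667 nm and signal to noise per printed spot across three slides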
[19] = biological target: Dickkopf-related protein 1 (Homo sapiens) (UniProt O94907); assay: DKK1 binders on small-molecule microarrays, primary screen, biochemical, small-molecule microarray, 635 nm fluorescence scan (AID 1106); settings: DKK1 binding, higher = more signal;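 further: score merges emission near 667 nm with signal to noise over three replicate slides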
[20] = tested on: Inhibin beta A chain (activin A); assay: INHBA (activin A) binders on microarrays, primary screen, biochemical, small-molecule microarray, 635 nm fluorescence scan (AID 1107); settings: small-molecule microarray binding, higher = more signal;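 further: mouse activin A protein probed at 4.33 µg/mL on printed slides; score merges bound-protein fluorescence near 667 nm with spot signal-to-noise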

Chain of Fibroblast growth factor 10 (Homo sapiens) (O15520 whole entry, looked up): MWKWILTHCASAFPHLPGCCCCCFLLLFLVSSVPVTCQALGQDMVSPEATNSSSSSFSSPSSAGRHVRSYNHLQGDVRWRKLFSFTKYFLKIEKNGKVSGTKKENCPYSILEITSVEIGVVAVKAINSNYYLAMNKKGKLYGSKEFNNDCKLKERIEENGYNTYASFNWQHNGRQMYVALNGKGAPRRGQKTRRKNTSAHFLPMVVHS
Chain of Follistatin-related protein 3 (Homo sapiens) (O95633 whole entry, looked up): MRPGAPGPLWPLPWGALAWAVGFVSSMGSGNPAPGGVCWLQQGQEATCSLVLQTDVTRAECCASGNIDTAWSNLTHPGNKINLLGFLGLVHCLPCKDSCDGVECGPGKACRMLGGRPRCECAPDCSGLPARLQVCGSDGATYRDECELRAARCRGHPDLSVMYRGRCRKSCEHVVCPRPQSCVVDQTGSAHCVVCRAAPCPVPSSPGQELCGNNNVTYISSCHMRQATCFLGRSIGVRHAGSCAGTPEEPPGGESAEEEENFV
Chain of Neurogenic locus notch homolog protein 3 (Homo sapiens) (Q9UM47 whole entry, looked up): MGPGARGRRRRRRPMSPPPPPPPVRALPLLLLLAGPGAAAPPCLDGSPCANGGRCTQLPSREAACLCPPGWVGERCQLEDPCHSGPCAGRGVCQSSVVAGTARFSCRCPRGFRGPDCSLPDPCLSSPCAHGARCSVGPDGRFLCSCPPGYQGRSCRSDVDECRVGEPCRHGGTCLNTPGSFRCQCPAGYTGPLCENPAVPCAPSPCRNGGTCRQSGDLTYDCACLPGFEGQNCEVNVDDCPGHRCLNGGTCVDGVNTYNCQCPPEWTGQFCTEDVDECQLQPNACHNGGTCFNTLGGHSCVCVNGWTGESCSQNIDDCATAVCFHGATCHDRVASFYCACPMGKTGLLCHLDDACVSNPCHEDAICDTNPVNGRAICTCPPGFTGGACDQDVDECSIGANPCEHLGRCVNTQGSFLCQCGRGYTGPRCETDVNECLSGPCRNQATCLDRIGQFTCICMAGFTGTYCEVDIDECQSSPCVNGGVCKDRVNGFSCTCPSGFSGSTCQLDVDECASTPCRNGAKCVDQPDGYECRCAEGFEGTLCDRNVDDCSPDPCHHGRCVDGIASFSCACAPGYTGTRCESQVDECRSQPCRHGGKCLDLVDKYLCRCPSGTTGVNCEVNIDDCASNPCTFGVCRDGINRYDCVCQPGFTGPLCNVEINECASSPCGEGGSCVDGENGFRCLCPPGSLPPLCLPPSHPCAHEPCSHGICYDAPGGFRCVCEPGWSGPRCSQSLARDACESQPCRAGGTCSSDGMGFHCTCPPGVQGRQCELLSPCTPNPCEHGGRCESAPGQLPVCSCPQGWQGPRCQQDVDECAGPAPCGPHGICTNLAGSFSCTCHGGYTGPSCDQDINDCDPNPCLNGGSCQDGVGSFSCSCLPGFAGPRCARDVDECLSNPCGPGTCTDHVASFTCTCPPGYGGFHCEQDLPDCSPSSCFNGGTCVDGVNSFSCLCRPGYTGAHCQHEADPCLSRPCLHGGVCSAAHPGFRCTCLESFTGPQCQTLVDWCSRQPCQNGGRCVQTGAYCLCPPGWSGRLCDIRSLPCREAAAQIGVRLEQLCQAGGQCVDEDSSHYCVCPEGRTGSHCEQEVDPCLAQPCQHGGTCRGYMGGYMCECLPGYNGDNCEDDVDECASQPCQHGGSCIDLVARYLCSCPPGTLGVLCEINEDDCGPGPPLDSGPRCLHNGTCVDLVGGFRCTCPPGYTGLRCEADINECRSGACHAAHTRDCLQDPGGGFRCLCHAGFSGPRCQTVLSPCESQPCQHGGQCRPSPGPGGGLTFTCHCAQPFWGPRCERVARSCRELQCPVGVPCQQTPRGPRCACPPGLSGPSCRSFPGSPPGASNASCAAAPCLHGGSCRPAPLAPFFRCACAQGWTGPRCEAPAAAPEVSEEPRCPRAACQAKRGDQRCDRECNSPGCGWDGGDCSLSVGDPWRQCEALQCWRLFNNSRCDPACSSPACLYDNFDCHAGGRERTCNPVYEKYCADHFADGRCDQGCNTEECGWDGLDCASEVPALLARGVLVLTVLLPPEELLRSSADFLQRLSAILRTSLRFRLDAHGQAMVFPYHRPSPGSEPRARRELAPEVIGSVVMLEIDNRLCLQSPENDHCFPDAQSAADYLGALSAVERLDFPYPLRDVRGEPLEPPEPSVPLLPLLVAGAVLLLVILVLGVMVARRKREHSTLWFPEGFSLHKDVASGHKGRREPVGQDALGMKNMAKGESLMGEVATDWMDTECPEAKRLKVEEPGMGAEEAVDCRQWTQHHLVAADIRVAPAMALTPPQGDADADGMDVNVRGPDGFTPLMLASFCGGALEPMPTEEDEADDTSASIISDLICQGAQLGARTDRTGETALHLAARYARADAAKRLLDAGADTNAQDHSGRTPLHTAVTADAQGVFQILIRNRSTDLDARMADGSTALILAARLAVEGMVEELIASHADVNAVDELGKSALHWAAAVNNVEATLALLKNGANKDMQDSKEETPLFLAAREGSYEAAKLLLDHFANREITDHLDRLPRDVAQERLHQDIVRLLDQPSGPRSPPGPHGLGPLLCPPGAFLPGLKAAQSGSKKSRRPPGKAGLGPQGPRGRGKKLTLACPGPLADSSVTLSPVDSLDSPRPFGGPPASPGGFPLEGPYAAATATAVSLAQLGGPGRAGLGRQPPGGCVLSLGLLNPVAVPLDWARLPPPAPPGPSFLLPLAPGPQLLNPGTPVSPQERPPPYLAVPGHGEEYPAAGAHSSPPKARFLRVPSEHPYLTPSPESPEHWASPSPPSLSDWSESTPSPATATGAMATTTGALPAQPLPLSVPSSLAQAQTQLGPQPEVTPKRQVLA
Chain of Dickkopf-related protein 1 (Homo sapiens) (O94907 whole entry, looked up): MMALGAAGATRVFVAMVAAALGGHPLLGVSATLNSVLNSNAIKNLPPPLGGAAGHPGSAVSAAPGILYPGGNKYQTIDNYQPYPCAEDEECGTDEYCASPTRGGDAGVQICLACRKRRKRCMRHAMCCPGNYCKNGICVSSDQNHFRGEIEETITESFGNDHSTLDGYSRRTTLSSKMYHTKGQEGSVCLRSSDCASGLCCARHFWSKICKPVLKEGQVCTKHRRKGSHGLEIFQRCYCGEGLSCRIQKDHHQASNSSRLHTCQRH
Chain of Torsin-1A-interacting protein 2 (Homo sapiens) (Q8NFQ8 whole entry, looked up): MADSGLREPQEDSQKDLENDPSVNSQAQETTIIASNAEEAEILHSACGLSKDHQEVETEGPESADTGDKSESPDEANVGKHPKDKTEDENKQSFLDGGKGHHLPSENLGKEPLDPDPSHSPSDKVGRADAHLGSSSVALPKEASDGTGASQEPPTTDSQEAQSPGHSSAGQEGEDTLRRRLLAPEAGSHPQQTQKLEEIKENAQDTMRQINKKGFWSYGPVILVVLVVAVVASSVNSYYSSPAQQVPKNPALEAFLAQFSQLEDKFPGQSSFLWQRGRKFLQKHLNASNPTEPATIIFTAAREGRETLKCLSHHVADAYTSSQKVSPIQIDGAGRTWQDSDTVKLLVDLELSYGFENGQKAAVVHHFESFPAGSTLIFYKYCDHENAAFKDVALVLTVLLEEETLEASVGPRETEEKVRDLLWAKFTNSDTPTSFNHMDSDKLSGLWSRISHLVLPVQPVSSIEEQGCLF
Chain of Epidermal growth factor receptor (Homo sapiens) (P00533 whole entry, looked up): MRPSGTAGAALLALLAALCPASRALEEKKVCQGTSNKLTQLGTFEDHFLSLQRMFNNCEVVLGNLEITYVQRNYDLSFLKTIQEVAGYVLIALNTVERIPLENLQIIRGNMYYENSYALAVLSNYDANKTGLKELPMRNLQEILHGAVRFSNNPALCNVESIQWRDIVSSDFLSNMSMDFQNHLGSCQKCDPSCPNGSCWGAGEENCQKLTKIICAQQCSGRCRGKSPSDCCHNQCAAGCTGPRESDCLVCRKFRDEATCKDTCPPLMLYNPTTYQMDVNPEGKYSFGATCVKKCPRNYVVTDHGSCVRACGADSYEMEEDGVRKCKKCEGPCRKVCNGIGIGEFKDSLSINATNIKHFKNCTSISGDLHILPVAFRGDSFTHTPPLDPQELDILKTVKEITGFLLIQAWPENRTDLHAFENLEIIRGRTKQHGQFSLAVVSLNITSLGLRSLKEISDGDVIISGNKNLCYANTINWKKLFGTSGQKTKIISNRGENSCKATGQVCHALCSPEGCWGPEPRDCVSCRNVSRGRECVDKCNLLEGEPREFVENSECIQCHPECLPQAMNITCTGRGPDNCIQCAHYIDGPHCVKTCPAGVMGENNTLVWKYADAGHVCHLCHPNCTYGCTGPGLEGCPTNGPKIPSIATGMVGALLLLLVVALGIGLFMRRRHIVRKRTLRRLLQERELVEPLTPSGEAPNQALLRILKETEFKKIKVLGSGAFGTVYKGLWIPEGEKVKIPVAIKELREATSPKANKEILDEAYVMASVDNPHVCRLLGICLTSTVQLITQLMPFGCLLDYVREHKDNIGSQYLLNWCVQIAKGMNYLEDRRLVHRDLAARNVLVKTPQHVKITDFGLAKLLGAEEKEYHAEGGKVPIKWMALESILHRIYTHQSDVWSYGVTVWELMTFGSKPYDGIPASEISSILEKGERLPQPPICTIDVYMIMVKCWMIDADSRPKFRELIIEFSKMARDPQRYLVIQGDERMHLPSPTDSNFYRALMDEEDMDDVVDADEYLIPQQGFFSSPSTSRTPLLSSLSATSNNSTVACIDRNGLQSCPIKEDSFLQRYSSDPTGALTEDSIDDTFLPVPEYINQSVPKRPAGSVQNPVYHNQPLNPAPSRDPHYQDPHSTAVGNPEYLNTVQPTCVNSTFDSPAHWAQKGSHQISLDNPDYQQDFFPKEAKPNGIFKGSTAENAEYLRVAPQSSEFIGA

| Compound | composite z-score [1] | z-score [2] | z-score [3] | z-score [4] | composite z-score [5] | z-score [6] | composite z-score [7] | composite z-score [8] | composite z-score [9] | composite z-score [10] | composite z-score [11] | composite z-score [12] | composite z-score [13] | z-score [14] | composite z-score [15] | composite z-score [16] | composite z-score [17] | composite z-score [18] | composite z-score [19] | composite z-score [20] |
| --- | --- | --- | --- | --- | --- | --- | --- | --- | --- | --- | --- | --- | --- | --- | --- | --- | --- | --- | --- | --- |
| O=C1O[C@H](c2ccccc2)[C@H](c2ccccc2)N2[C@H]1[C@@H](C(=O)N1CCCCCCC1)[C@]1(C(=O)Nc3ccc(C#CC4(O)CCCCCC4)cc31)[C@H]2c1ccccc1OCCO | 1.54 | 1.56 (inactive) | 0.462 (inactive) | 3.41 (inactive) | 5.1 | 1.04 (inactive) | 1.91 | 2.38 | 1.03 | 1.51 | 2.09 | 3.17 | 1.7 | -0.0867 (inactive) | 1.56 | 1.48 | 1.96 | 1.77 | 2.77 | 1.69 |
| NC(=O)N1C(=O)C2C(C1=O)C1C=C(CCCO)C2C(C2CC2)N1Cc1cccc(OC(F)(F)F)c1 (stereo not given) | 0.639 | -0.897 (inactive) | -0.497 (inactive) | -1.47 (inactive) | 2.63 | -0.284 (inactive) | -0.249 | -0.0319 | -0.538 | -0.184 | 1.59 | -0.306 | -0.345 | 0.0948 (inactive) | 0.075 | -0.186 | -0.595 | -0.494 | -0.0361 | 0.561 |
| CCCCC(=O)N(CCN1CCOCC1)[C@@H]1CC(C(=O)NCCO)=C[C@H](Oc2c(I)cc(CO)cc2OC)[C@H]1O | 0.729 | 0.0164 (inactive) | -0.393 (inactive) | 0.0883 (inactive) | 0.322 | 1.3 (inactive) | -0.301 | 0.26 | 0.232 | -0.152 | 0.787 | -0.309 | -0.764 | 0.751 (inactive) | 0.318 | 0.725 | 0.349 | 0.412 | 0.817 | 0.0845 |
| CC1CC/C=C\[C@H]2OC34C=CCN(CCN5CCOCC5)C(=O)[C@H]3N(C(C)CO)C(=O)[C@@H]4C2C(=O)O1 (stereo not given in full) | 0.564 | 0.194 (inactive) | -0.365 (inactive) | 0.0614 (inactive) | 3.36 | -0.476 (inactive) | -0.161 | 0.223 | 0.21 | -0.156 | 0.489 | -0.356 | -0.415 | 1.02 (inactive) | -0.42 | -0.42 | -0.599 | -0.214 | -0.0076 | 1.14 |
| COC(=O)[C@@]1(Cc2ccc(F)cc2)[C@H]2c3cc(C(=O)N(C)C)n(Cc4c(CO)[nH]cc(C)c4=O)c3C[C@H]2CN1C(=O)c1ccccc1 | -0.51 | 0.342 (inactive) | -0.392 (inactive) | 0.796 (inactive) | 1.63 | -0.893 (inactive) | 0.378 | -0.115 | -0.032 | 0.297 | -0.0424 | 0.617 | 0.721 | -0.73 (inactive) | 0.663 | -0.271 | 0.0656 | -0.217 | -0.12 | 0.693 |
| C=CCC(OC(C)=O)[C@@H]1[C@@H](N(Cc2cccc3ccccc23)C(=O)Cc2ccc(F)cc2)c2cc(OCCCO)ccc2N1C(=O)c1ccc(-c2ccccc2)cc1 (stereo not given in full) | -0.325 | -0.256 (inactive) | -0.277 (inactive) | 0.18 (inactive) | 0.451 | 0.125 (inactive) | 0.125 | -0.556 | -1.37 | 0.0457 | -0.171 | 0.592 | 0.976 | -0.312 (inactive) | -0.219 | -0.502 | -0.304 | 0.047 | -0.506 | 1.45 |
| CC1(C)C(=O)C(c2ccccc2)=C2CN3C(=O)N(CCc4ccccc4)C(=O)C3(Cc3ccc(C(F)(F)F)cc3)C=C21 (stereo not given) | -0.362 | 1.32 (inactive) | 2.01 (inactive) | 3.28 (inactive) | 2.65 | -1.21 (inactive) | 0.208 | -0.0717 | 1.13 | 0.284 | 0.9 | 1.01 | 1.12 | 0.701 (inactive) | 0.472 | 0.288 | -0.0744 | 0.717 | -1.01 | 0.721 |
| C=C(COC)C(=O)CC[C@@H](OC(=O)c1cccnc1)c1ccccc1OCCO | 0.409 | -0.587 (inactive) | -1.7 (inactive) | -0.369 (inactive) | -0.135 | 0.0506 (inactive) | 0.0789 | 0.879 | -0.302 | -0.0828 | 1.4 | 0.403 | 0.647 | 0.591 (inactive) | 0.694 | -0.0625 | -0.333 | 0.529 | 0.18 | 1.51 |
| COCC(=C=CC[C@@H](O)c1cccc(OCCO)c1)CCO | 0.783 | 0.0995 (inactive) | 0.114 (inactive) | -0.0032 (inactive) | 0.939 | 0.0464 (inactive) | -0.171 | 0.225 | 0.669 | 0.102 | 1.03 | 0.0771 | 0.268 | 0.317 (inactive) | 0.984 | 0.162 | -0.846 | 0.167 | -0.111 | 0.598 |
| C=CCNC(=O)[C@H]1[C@@H]2C(=O)O[C@@H](c3ccccc3)[C@@H](c3ccccc3)N2[C@@H](c2ccc(OCCO)cc2)[C@]12C(=O)Nc1ccc(C#CCNC(N)=O)cc12 | 1.56 | 2.34 (inactive) | 1.48 (inactive) | 4.76 (inactive) | 1.98 | 0.714 (inactive) | 0.155 | 1.1 | 1.07 | 0.0562 | 1.2 | 0.867 | 1.05 | -0.595 (inactive) | 1.13 | 0.332 | -0.471 | 0.65 | 0.0352 | 0.624 |
